# PfHsp90 yeast 2: growth inhibition of PfHsp90-expressing yeast, primary screen, antimalarial PfHsp90 inhibitor project, S. cerevisiae, BacTiter-Glo luminescence, single point, set 2 | BacTiter-Glo ATP, 48 h; yeast lacking PDR1 and PDR3 efflux regulators | inhibition, % at 9.4 µM | 310,000 compounds, 0.32% hits | AID 504621, 2011;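 active = every replicate shows inhibition above about 80%, whatever the replicate mean, limit read from the data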;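 also: 0% = DMSO neutral controls and 100% = 20 µM radicicol positive controls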
# tim23-1 inh: growth inhibitors of tim23-1 mutant yeast, primary screen, luminescence, uHTS. S. cerevisiae tim23-1 growth, BacTiter-Glo luminescence, 24 h. inhibition, % at 20 µM. 330,000 compounds, 1.3% hits;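 active = growth inhibition of the mutant yeast at or above 50%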;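 also: temperature-sensitive mutant grown at 25 °C; plate controls were DMSO-treated mutant yeast for no effect and medium wells lacking yeast for full effect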
# Mot1-301 SUMO: yeast Mot1-301 growth rescue at high temperature, primary screen, SUMOylation pathway inhibitor project, S. cerevisiae, ATP luminescence, 38.5C. AID 2716, 2010. growth rescue, % at 18.8 µM. 320,000 compounds, 1% hits. S. cerevisiae Mot1-301 growth rescue; percent above DMSO median, 100 means doubled;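 active = every valid replicate shows activation above 250% relative to neutral control wells; inactive = the rest, any valid replicate at or below 250%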;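 also: OY570 slx delta 5 strain wells were the positive control but not used for scaling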
# tim10-1 inh: growth inhibitors of tim10-1 mutant yeast, primary screen, luminescence, uHTS. inhibition, % at 20 µM. 330,000 compounds, 2.2% hits. S. cerevisiae tim10-1 ts strain growth, BacTiter-Glo, 24 h. AID 463190, 2010;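 active = inhibition of at least 40%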;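 also: mutant grown at 25 °C; 0% = DMSO wells with yeast and 100% = wells holding no yeast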
# TIM10 inh: growth inhibitors of isogenic TIM10 control yeast, primary screen, counter-screen for tim10-1 yeast inhibitor project, luminescence, uHTS. S. cerevisiae TIM10 strain growth, BacTiter-Glo luminescence, 24 h. 330,000 compounds, 1.4% hits. inhibition, % at 10 µM. AID 463195, 2010;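 active = inhibition of 40% or more at the single tested concentration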;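 also: wild-type TIM10 isogenic control strain grown at permissive 25 °C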
# TIM10 conf: growth inhibitors of wild-type TIM10 yeast, confirmation, counter-screen for tim10-1 synthetic lethality project, single concentration, luminescence, S. cerevisiae; inhibition, % at 10 µM; 4,600 compounds, 63% hits; S. cerevisiae tim10 strain growth, BacTiter-Glo luminescence, 24 h; shares compounds with TIM10 inh; AID 463215, 2010;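 active = inhibition of yeast growth at or above a set limit in either of two replicates at 10 µM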;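 also: this counterscreen used the strain with wild-type TIM10; 0% = yeast with DMSO and 100% = medium wells lacking yeast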
# * marks the source's active call; other numbers are inactive results; nt = no result shown; + = active, no number. Sampled rows, rich in hits. Any-hit rate of the full collection: about 4.4%.
SMILES,PfHsp90 yeast 2,tim23-1 inh,Mot1-301 SUMO,tim10-1 inh,TIM10 inh,TIM10 conf
C/C(=N\NC(=S)NCCc1ccccc1)c1cccc(Br)c1,-25,10,1,17,37,nt
Cc1nn2c(-c3ccccc3)ccnc2c1-c1ccccc1,63,28,478,24,25,nt
O=C(CCS(=O)(=O)c1ccccc1)Nc1ncc([N+](=O)[O-])s1,6,35,20,25,41*,33*
COc1ccc(C(=O)Nc2ccc(OCC(F)(F)C(F)F)c(C(F)(F)F)c2)cc1OC,-11,45,-3,37,45*,12
Oc1ccc(-c2cccc(-c3ccc(O)cc3)n2)cc1,nt,39,nt,33,44*,32*
Cc1ccc(NC(=O)C2CCN(C(=O)OC(C)(C)C)CC2)cc1S(=O)(=O)N1CCCCC1,-3,2,18,4,56*,4
Cc1c(Cl)ccc2sc(NC(=O)C3CC3)nc12,-23,50,67,18,44*,38*
Cc1c(C(=S)Nc2ccccc2)cnn1-c1ccc([N+](=O)[O-])cc1,16,44,36,38,43*,-1
Cc1ccc(C)c(NC(=O)CN(C)C(=O)C2CCN(C(=O)Nc3ccccc3)CC2)c1,-13,2,6,7,3,nt
Cc1cc(SCC(=O)OC(C)C(=O)N(C)c2ccccc2)nc2ccccc12 (stereo unspecified),9,27,5,21,12,nt
COc1cc(/C=C(/C(=O)c2cccs2)c2nc3ccccc3[nH]2)ccc1O,16,25,nt,38,43*,34*
O=C(CSc1nnc(CNC(=O)c2ccco2)o1)Nc1ccc(F)cc1,-27,9,6,18,0,nt
Cc1ccc2nc(-c3cccc(Br)c3)cc(C(=O)NC3=NCCS3)c2c1,-11,20,88,34,29,nt
CC(C)(C)c1cc(O)c(C(C)(C)C)cc1O,nt,46,-30,31,47*,42*
Cc1ccccc1NC(=S)NC(=O)CCc1ccccc1,-12,44,-6,26,44*,36*
COc1ccc(-c2cc(C3CCN(c4cc(Cl)nc(N)n4)CC3)[nH]n2)cc1,28,38,-6,16,43*,28
COc1ccccc1C(=O)CC(=O)C(=O)Nc1cccc([N+](=O)[O-])c1C,0,30,-2,0,24,nt
O=C(C1CC(=O)N(c2ccc3c(c2)OCCO3)C1)N1CCN(c2cccc(C(F)(F)F)c2)CC1 (stereo unspecified),-2,20,46,17,10,nt
CC1=C(C)CC2C(=O)N(Cc3ccccc3)C(=O)C2C1 (stereo unspecified),nt,7,102,-17,-8,nt
O=C(NC1=NCCS1)c1csc2ccccc12,12,28,11,34,44*,28
O=[N+]([O-])c1cc([N+](=O)[O-])c2cc(-c3cccnc3)[nH]c2c1,-30,-6,-8,2,2,nt
CC(=O)Nc1cc(C)nn1-c1nc(C)cc(C)n1,11,2,-12,9,-15,nt
Cc1cccc(C(=O)O/N=C(\N)c2ccc(Cl)cc2)c1,0,34,86,37,35,nt
O=C(NN1C(=O)c2ccccc2NC1c1ccc([N+](=O)[O-])o1)c1ccc(Br)cc1 (stereo unspecified),-13,43,30,38,55*,61*
O=C(O)c1nnn(-c2cc(C(F)(F)F)cc(C(F)(F)F)c2)c1-c1ccccc1,-4,5,1,0,41*,12
SMILES,PfHsp90 yeast 2,tim23-1 inh,Mot1-301 SUMO,tim10-1 inh,TIM10 inh,TIM10 conf
NS(=O)(=O)c1ccc(Nc2c([N+](=O)[O-])cncc2[N+](=O)[O-])cc1,7,0,3,-3,-3,nt
COc1ccc2occ(C(=O)c3cccs3)c2c1,-17,28,9,7,42*,39*
COc1ccc2nc3sc(C(=O)NCCCN4CCc5ccccc5C4)cc3cc2c1,-19,43,50,14,49*,57*
N/C(=N\OC(=O)N1CCOCC1)c1ccccc1,24,13,3,-10,11,nt
COc1cc(C)ccc1NC(=O)Cc1csc(NC(=O)Nc2ccccc2OC)n1,nt,19,178,6,9,nt
Cc1cccc(CN2C[C@]34CC[C@@H](C[C@@H]3S2(=O)=O)O4)c1,20,7,6,8,12,nt
Cc1cc(C(C)(C)C)ccc1OCCCCN1CCCC1,-14,-4,-3,-6,20,nt
Oc1c(/C=N/c2ccccn2)sc2ccccc12,16,37,+,29,69*,62*
O=[N+]([O-])c1ccc(NC(=S)NCc2ccc(F)cc2)cc1,-2,41,56,36,42*,42*
Cc1ccc(-c2n[nH]c(=S)n2/N=C/c2cccs2)cc1,-42,42,-14,30,52*,-22
O=C(NC(=S)NC1CCS(=O)(=O)C1)c1ccccc1 (stereo unspecified),-1,-11,-15,-3,0,nt
CC(=O)c1sc(N/N=C\c2cccc(Br)c2)nc1C,-27,44,3,37,41*,-11
COc1cc(C(c2c(C)[nH][nH]c2=O)c2c(C)[nH][nH]c2=O)cc(Cl)c1O,-21,-3,2,1,-2,nt
COCCCn1[nH]c2c3c(ccc2c1=O)C(=O)c1ccccc1C3=O,-62,41,4,33,42*,47*
C=CCOc1ccc(CN(C)C(=O)c2ccc(CNS(=O)(=O)c3ccc(C)c(C)c3)cc2)cc1,-19,35,0,17,16,nt
Cc1ccc(/C=N/NC(=O)c2cc(-c3ccc(C)o3)[nH]n2)cc1,7,6,8,-2,3,nt
Cc1ccc2c(c1)nnn2C1CCN(C(=O)NC23CC4CC(CC(C4)C2)C3)CC1,nt,3,nt,11,-11,nt
Cn1c(=O)[nH]c(=O)c2c1nc(N/N=C/c1ccncc1)n2Cc1ccc(Cl)cc1,nt,-12,32,-19,-21,nt
Cc1ccc2cc3cc(C(=O)NCCCN4CCCC4)oc3nc2c1,-2,17,11,6,45*,15
Cc1c(C(=O)NCc2ccc(F)cc2)c(-c2ccccc2)nn1-c1ccccc1,4,26,-1,28,43*,37*
Cc1ccc(C(=O)Cn2cnc3ccccc3c2=O)cc1C,14,33,-8,-6,53*,34*
O=C(O)c1ccc(NC2=C/C(=N/S(=O)(=O)c3ccccc3)c3ccccc3C2=O)cc1,-30,40,nt,38,14,nt
